# Bioassay records: PubChem, National Center for Advancing Translational Sciences (NCATS)
# Tb PGK inh – T. brucei PGK inhibition; 380,000 tested, 0.043% active; PGK/GAPDH coupled, Kinase-Glo luminescence, 60 min; P07378; Potency, µM (top dose mostly 57.5 µM), for inactives: at the top dose activity change, negative = inhibition, hits mostly inhibitors; further: on the % scale 0 is the no-effect control and ±100 the full control effect; nearly all actives have a fitted effect of over 60% in size
#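 Luminescent ATP detection (Kinase-Glo Plus) follows a 60-minute room-temperature incubation, with wells lacking PGK as controls. Buffer: 100 mM TEA (pH 7.6), 5 mM MgCl2, 0.01% Tween-20. Coupling enzyme GAPDH (100 nM final) supplies unstable 1,3-BPG in-well.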
# GLP-1R agonist – activates the human GLP-1 receptor; P43220; HEK293 GLP-1R CRE-luciferase, luminescence, 4-6 h; cells express a hypersensitive GLP-1R form; Potency, µM (top dose mostly 45.6 µM), for the others: at the top dose activation, hits mostly activators; 380,000 tested, 0.007% active; AID 624172; further: % of control where 0% means no effect
# Target sequence (P43220 whole entry, looked up): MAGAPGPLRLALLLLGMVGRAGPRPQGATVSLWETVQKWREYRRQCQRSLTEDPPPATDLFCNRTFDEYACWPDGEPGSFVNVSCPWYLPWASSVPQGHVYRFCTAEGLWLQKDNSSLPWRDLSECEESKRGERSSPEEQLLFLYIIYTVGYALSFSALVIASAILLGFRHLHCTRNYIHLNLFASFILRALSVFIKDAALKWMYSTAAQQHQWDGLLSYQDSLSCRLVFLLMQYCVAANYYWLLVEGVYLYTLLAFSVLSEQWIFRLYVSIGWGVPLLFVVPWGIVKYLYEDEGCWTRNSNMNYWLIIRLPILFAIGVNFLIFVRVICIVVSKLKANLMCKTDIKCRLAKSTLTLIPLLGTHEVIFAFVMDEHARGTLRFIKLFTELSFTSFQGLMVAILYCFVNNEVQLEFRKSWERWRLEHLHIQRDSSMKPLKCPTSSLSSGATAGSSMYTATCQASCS
# GLP-1R inv ag – GLP-1 receptor (human) inverse agonism. Potency, µM (titrated, usually from 38.3 µM), without a hit: at the highest dose activity change, negative = inhibition, usual class: inhibitors. HEK293 GLP-1R CRE-luciferase, luminescence, 24 h; GLP-1R form is constitutively active. P43220. 410,000 tested, 1.6% active; further: on the % scale 0 is the no-effect control and ±100 the full control effect; nearly all actives have a fitted effect of over 55% in size
#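 Luminescence readout: a drop in cAMP-driven luciferase signal flags inverse agonism at a constitutively active GLP-1R stably expressed in HEK293. Compound exposure lasted 24 hr at 37 deg C, 5% CO2.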
# HEK293 tox – cytotoxic in the GLP-1 receptor inverse agonist counter-screen. HEK293 cAMP-luciferase reporter cells, luminescence, 24 h. Potency, µM (titrated, usually from 38.3 µM), inactives show top-dose activity change, negative = inhibition, actives largely listed as inhibitors. 410,000 tested, 0.13% active;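 further: loss of luciferase light is scored as toxicity; on the % scale 0 is the no-effect control and ±100 the full control effect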
#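 1536-well qHTS counterscreen of the MLSMR; 200 cells/uL, 12 h pre-incubation, 23 nL cpd, 24 h at 37 deg C 5% CO2, luciferase detection reagent, 12 min RT, luminescence. Inhibition = undesired.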
# Pin1 inh – inhibitors of human Pin1; Q13526; Pin1 FP peptide displacement, HiFluor488, 10 min; Potency, µM (top dose mostly 115 µM), inactives show top-dose activity, negative = inhibition, usual class: inhibitors; 390,000 tested, 0.009% active; AID 504891; active means well fitted inhibition curve with a large enough effect in the polarisation, with a control signal flat, not every such curve was filed as active; inconclusive means small, poorly fitted or top-dose-only effect, or effect the other way, or a change in a side signal; inactive means no such curve, though single readings can be large or run the other way; the % refers to the polarisation; further: on the % scale 0 is the no-effect control and ±100 the full control effect
# Target sequence (Q13526 whole entry, looked up): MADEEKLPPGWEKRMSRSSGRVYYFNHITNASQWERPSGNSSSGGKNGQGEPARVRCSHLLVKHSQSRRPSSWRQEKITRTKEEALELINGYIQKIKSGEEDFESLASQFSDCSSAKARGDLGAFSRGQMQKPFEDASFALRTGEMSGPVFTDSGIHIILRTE
# Tb PFK block – T. brucei PFK enzyme inhibition | O15648 | T. brucei PFK, ADP-Glo luminescence | Potency, µM (titrated, usually from 57.5 µM), for the others: at the top dose activity, negative = inhibition, most hits filed as inhibitors | 330,000 tested, 0.17% active;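 further: 0% = uninhibited 1x PFK enzyme wells and -100% = no-enzyme wells; nearly all actives have a fitted effect of over 60% in size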
#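 ADP-Glo luminescence quantified ADP after 45 min at room temperature, with 1.25 nM T. brucei PFK, 0.1 mM ATP and 0.5 mM fructose-6-phosphate in pH 8.0 TEA buffer. qHTS titrations up to 57 µM; curves classified by quality.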
# * hit, by the source's call; i = inactive; ? = inconclusive; . = no result given. Only some compounds are listed: those with a hit (about 1.8% of all), similar ones and a draw of the others. Unless noted, the call rests on the fitted dose curve; in most records, active means well fitted curve in the direction sought with a large enough effect; inconclusive means small, poorly fitted or top-dose-only effect, or another doubt; inactive means no such curve, though single readings can be large; an effect the other way counts as inactive or inconclusive. Potency means the concentration at half of the fitted maximal effect.
SMILES,Tb PGK inh,GLP-1R agonist,GLP-1R inv ag,HEK293 tox,Pin1 inh,Tb PFK block
O=C(NCc1ccc(F)cc1)C1CCN(S(=O)(=O)c2ccc(Br)s2)CC1,-3.6%,6.1%,10µM*,-6.8%,1.3%,-1.8%
CCN(C(=O)Cn1c(C(=O)OC)cc2sc(Cl)cc21)c1cccc(C)c1,-5.8%,.,16.1%,-5.8%,-14.5%,.
C=CCN1C(=O)C(Cc2ccccc2)S/C1=N/N=C/c1cccs1 (stereo not given),-2.2%,6.8%,11.2µM*,12.1%,1.7%,-2.9%
CSc1nc(C)cc(C)c1S(=O)(=O)c1ccccc1C,0.0%,-10.8%,5.01µM*,-3.5%,4.0%,-0.8%
COc1ccc([C@H]2N[C@]3(CCCN(Cc4ccc(C(F)(F)F)cc4)C3=O)[C@H]3C(=O)N(Cc4ccccc4)C(=O)[C@@H]23)cc1,i,-1.9%,?,-20.2%,.,.
CC(C)(C)NC(=O)CSc1nc2ccccc2n1-c1ccccc1,-8.3%,7.0%,10µM*,3.7%,-11.7%,-5.4%
CSc1ccccc1NC(=O)CSCc1ccc(C)cc1,-1.4%,10.0%,5.01µM*,-27.7%,2.6%,0.9%
COc1ccc(NC(=O)C(=O)NCC2CCCN2S(=O)(=O)c2cc(C)ccc2C)cc1 (stereo not given),6.3%,-3.7%,3.98µM*,?,14.6%,2.1%
CCOc1ccc(CCNC(=O)c2nn(C)c3c2CSc2ccccc2-3)cc1,i,.,10µM*,2.8%,-0.3%,.
COc1cccc(C(c2sc3nc(-c4ccco4)nn3c2O)N2CCOCC2)c1 (stereo not given),9.0%,.,-2.1%,-3.5%,-3.6%,.
COc1ccccc1N1CCN(Cc2cc(Br)c(O)c3ncccc23)CC1,-3.0%,-6.8%,?,1.12µM*,-7.6%,-2.7%
COc1ccc(C(=O)Oc2c(Sc3ccc(Cl)cc3)c(C)nn2C(C)(C)C)cc1OC,i,.,-12.4%,-7.9%,-1.4%,.
CCN1CCN(C(c2ccccc2)c2c(O)cc(C)n(CCOC)c2=O)CC1 (stereo not given),-5.8%,.,17.6%,-7.3%,-0.8%,.
O=C(NNC(=O)c1ccccc1OCc1ccc(F)cc1)c1ccccc1O,-1.7%,-4.8%,?,-2.3%,4.9%,-7.9%
Cc1ccc(OCCCCCCN2CCNCC2)c(Br)c1,2.8%,-3.1%,2.82µM*,?,-0.1%,.
Cc1nc2c(O)c3c(c(O)c2nc1C)C1C=CC3CC1,i,-5.2%,?,5.62µM*,-3.6%,.
Cc1ccc(S(=O)(=O)N2CCN(c3nc(-c4ccco4)nc4ccccc34)CC2)cc1,.,.,.,.,29.9%,.
COc1ccc(-c2oc(NC(=O)CSc3ncn[nH]3)c(C#N)c2-c2ccc(OC)cc2)cc1,-0.9%,-3.2%,-13.5%,-19.7%,12.9%,-5.0%
CN(CCCNC(=O)CSc1cc(=O)n(C)c2cc(Cl)ccc12)Cc1ccccc1,6.0%,21.2%,7.94µM*,-16.2%,1.3%,1.6%
O=C(Nc1ccc2c(c1)CCCN2C(=O)c1cccs1)c1cccc(C(F)(F)F)c1,3.7%,.,?,?,6.5%,.
Cc1cc(C(=O)NNc2ccc(F)cc2)no1,-0.2%,0.9%,5.01µM*,?,0.5%,?
Cc1nc(-c2ccc(C)c(N3CCN(C(=O)Nc4cccc(Cl)c4C)CC3)c2)no1,-0.4%,-3.7%,4.47µM*,0.1%,7.0%,.
CCC/C(=C1/c2ccccc2C(=O)N1c1ccccc1)c1ccc2[nH]ccc2c1,0.2%,-2.7%,4.47µM*,-3.5%,2.1%,-0.3%
Oc1ccc(-c2nc3ccc4ccccc4c3c3c2CCC3)cc1O,-8.4%,-10.5%,3.98µM*,?,28.9%,9.2%
CCn1ncc(CN2CCC(C(=O)Nc3cccc(-c4cccc(F)c4)c3)CC2)c1C,10.2%,-3.3%,4.6%,5.3%,5.8%,-13.0%
SMILES,Tb PGK inh,GLP-1R agonist,GLP-1R inv ag,HEK293 tox,Pin1 inh,Tb PFK block
CN(C)CCC(=O)C(Cc1ccccc1)c1ccccc1 (stereo not given),0.8%,-3.4%,-15.9%,?,7.6%,.
CCCCCCCC/C=C\CCCCCCCC(=O)OC[C@@H](O)[C@H]1OC[C@H](O)[C@H]1O,.,-0.1%,.,.,.,.
CCCCC(c1nnnn1Cc1ccco1)N1CCN(c2nc3ccccc3s2)CC1 (stereo not given),-4.7%,2.6%,7.08µM*,-5.3%,46.0%,-1.9%
Cc1ccc(Nc2nc(N)c3ccccc3n2)cc1C,-17.2%,-1.0%,7.08µM*,2.6%,5.2%,-14.7%
CN(C)CC/C=C1\c2ccc(F)cc2Sc2cc(F)c(Cl)cc21,-3.8%,-2.8%,7.94µM*,?,5.3%,.
CCOc1ccccc1N(CC(=O)NC1CCCCC1)C(=O)c1nsc(Cl)c1Cl,-5.4%,15.0%,10µM*,2.5%,8.0%,4.2%
CC(CCCN(C)C)C(Cc1ccccc1)c1ccccc1 (stereo not given),-6.6%,3.5%,11.2µM*,-7.7%,-8.4%,.
COc1ccccc1CNC(=O)Cn1c(=O)ccc2cc(S(=O)(=O)N3CCCC3)ccc21,1.3%,6.9%,8.9%,-4.8%,2.3%,.
COc1ccc(C(=O)NCC(c2ccc3c(c2)OCO3)N2CCN(C)CC2)cc1OC (stereo not given),-8.4%,.,12.2%,-7.3%,1.6%,.
CN(Cc1ccccc1)C(=O)CSc1nnc(-c2cccc(Cl)c2)o1,.,.,10µM*,5.5%,4.1%,.
CC1CCCC/C1=N/Nc1ccc([N+](=O)[O-])cc1[N+](=O)[O-] (stereo not given),3.5%,6.2%,9.9%,6.9%,0.7%,-0.5%
COc1ccc(O)c(-c2c(-c3ccc(Cl)cc3)n[nH]c2C)c1,-4.0%,3.5%,10µM*,13.4%,?,-4.4%
COc1cccc(CCNC(=O)c2cnc3sc(N4CCOCC4)nn3c2=O)c1,-2.6%,.,16.1%,2.0%,3.4%,.
O=C(/C=C/c1cnc2ccccc2n1)NC12CC3CC(CC(C3)C1)C2,8.3%,-1.3%,2.51µM*,-19.5%,13.7%,-0.9%
COc1ccc(OCC(O)Cn2c(=N)n(Cc3ccccc3)c3ccccc32)cc1 (stereo not given),i,-19.9%,?,7.94µM*,-2.1%,-0.5%
CCC(=O)NC(c1ccco1)c1cc([N+](=O)[O-])c2cccnc2c1O (stereo not given),.,.,.,.,-22.0%,.
CCCC1=Nc2cc(C(=O)NC3CCCCC3)ccc2Sc2ccc(C)cc21,9.1%,.,0.794µM*,?,5.3%,.
Cc1ccc2c(c1)C1C=CCC1C(C(=O)O)N2 (stereo not given),.,.,.,.,.,-16.4%
